# Results published in PubChem BioAssay.
# Where “and” joins values, the source holds several entries; their conditions need not be identical. Equal values may be shown once. Inconclusive results are not listed. Where a structure was tested more than once in an assay, its records may differ in their call. Calls of active or inactive are those of the source.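 The calls were made as follows, unless noted: active = normalized viability below 100% at a tested concentration; inactive = the rest.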
# Assays:
# [1] = viability loss in pontine glioma line – cell-based, SU-DIPG-XXV, MIPE5.0, CellTiter-Glo, qHTS, dose response (AID 1347065; cut-off not given, nearly all actives have AC50 up to about 26 µM;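 also: cells exposed to compound for 48 hours before ATP readout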); conditions: CellTiter-Glo ATP luminescence
# [2] = growth inhibition of DIPG cells – cell-based, MIPE4.0 library, CellTiter-Glo luminescence, qHTS (AID 1347066; cut-off not given, nearly all actives have AC50 up to about 30 µM;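 also: cells exposed to compound for 48 hours before readout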); conditions: SU-DIPG-VI viability, CellTiter-Glo ATP luminescence
# [3] = MELAS cybrid and Rieske KO viability enhancers – cell-based, MELAS cybrids, Rieske KO mouse fibroblasts, CellTiter-Glo, primary screen (AID 1508586;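 active = mean z-score across replicates of 1.96 or higher in either the MELAS or the Rieske mutant cell line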;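 also: z relative to plate mean and SD of compound and empty wells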); conditions: low glucose
# [4] = JHH-DIPG-1 glioma cell viability, MIPE5.0 library, CellTiter-Glo luminescence, qHTS (AID 1347067; cut-off not given, nearly all actives have AC50 up to about 26 µM;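 also: cells exposed to compound for 48 hours before readout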); conditions: JHH-DIPG-1 glioma viability, CellTiter-Glo ATP luminescence
# [5] = growth inhibition of DIPG cells – cell-based, MIPE5.0 library, qHTS (AID 1347068; cut-off not given, nearly all actives have IC50 up to about 30 µM;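 as to IC50: cells exposed to compound for 48 hours before viability readout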); conditions: SU-DIPG-XXV viability
# [6] = viability loss with induced miR-34 in A549 – imaging, A549 dox-inducible miR-34, nuclei and caspase counts, primary screen (AID 1347080;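 active = compounds whose cell count with miR-34 switched on is under 0.7 times the count with it off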); conditions: A549 miR-34 inducible, Hoechst nuclei count, 48 h
# [7] = compounds altering HSF1 focus formation in cells – imaging, Selleck Cancer Library (AID 1347162; in the data active = plate-normalised HSF1 focus index below about 0.46); conditions: human cells, HSF1 nuclear foci imaging, at 10 µM; SSMD: measured here: HSF1 foci SSMD mean; cell count: measured here: cell number; plate-normalised HSF1 focus index: stronger effect = lower value
# [8] = drug combination growth inhibition, ovarian cancer – cell-based, oncology-focused library, rucaparib conditional, profiling panel (AID 1508598); conditions: patient-derived ovarian cancer cells, CellTiter-Glo viability, 144 h, stronger effect = lower value
# [9] = blockers of cellular phospholipid synthesis – cell-based, LOPAC library, screen 4, primary screen (AID 1347384; call rule not given here); conditions: animal cells, phospholipid biosynthesis inhibition screen; at 10 µM
# [10] = MELAS cybrid survival, CellTiter-Glo 48 h, stronger effect = higher value
# [11] = Rieske KO mouse fibroblast survival, CellTiter-Glo 72 h
# [12] = stronger effect = lower value, cell number ratio, induced over uninduced
# [13] = measured here: relative caspase fold change +Dox/-Dox
# [14] = measured here: total cells with miR-34 induction, stronger effect = lower value
# [15] = measured here: total cells without miR-34 induction
smiles,measurement,setting,value
C#C[C@]1(O)CC[C@H]2[C@@H]3CCc4cc(O)ccc4[C@H]3CC[C@@]21C,AC50,[1],13.2 µM (active)
same,outcome,[2],inactive
same,z-score,[3]; [10],1.16 (inactive)
same,z-score,[3]; [11],0.428
Cn1c(NCCN(CCO)CCCc2ccc([N+](=O)[O-])cc2)cc(=O)n(C)c1=O,outcome,[1],inactive
same,outcome,[4],inactive
same,outcome,[5],inactive
same,fold change,[6]; [12],0.987 (inactive) and 0.875 (inactive)
same,fold change,[6]; [13],1.91 and 1.23
same,cell count,[6]; [14],8810 and 9410
same,cell count,[6]; [15],8920 and 10800
same,z-score,[3]; [10],0.423 (inactive) and 0.101 (inactive)
same,z-score,[3]; [11],0.302 and -0.676
Cc1ccc(NC(=O)c2ccc(CN3CCN(C)CC3)cc2)cc1Nc1nccc(-c2cccnc2)n1,AC50,[1],23.5 µM (active)
same,outcome,[2],inactive
same,SSMD,[7],2.47
same,cell count,[7],6720
same,plate-normalised HSF1 focus index,[7],1.13 (inactive)
same,viability,"[8]; at 0.000305 µM, OCI-C5x cells, with rucaparib 10 µM, 100% = cells with rucaparib alone",112% (inactive) and 107% (inactive)
same,viability,"[8]; at 0.000305 µM, OCI-C5x cells, without rucaparib",107% (inactive) and 98.4% (active)
same,viability,"[8]; at 0.000305 µM, OCI-P5x cells, with rucaparib 20 µM, 100% = cells with rucaparib alone",97.9% (active) and 85.2% (active)
same,viability,"[8]; at 0.000305 µM, OCI-P5x cells, without rucaparib",98.1% (active) and 85.5% (active)
same,viability,"[8]; at 0.00122 µM, OCI-C5x cells, with rucaparib 10 µM, 100% = cells with rucaparib alone",109% (inactive) and 103% (inactive)
same,viability,"[8]; at 0.00122 µM, OCI-C5x cells, without rucaparib",106% (inactive) and 98.3% (active)
same,viability,"[8]; at 0.00122 µM, OCI-P5x cells, with rucaparib 20 µM, 100% = cells with rucaparib alone",95.4% (active) and 92.7% (active)
same,viability,"[8]; at 0.00122 µM, OCI-P5x cells, without rucaparib",96.8% (active) and 89.4% (active)
same,viability,"[8]; at 0.00488 µM, OCI-C5x cells, with rucaparib 10 µM, 100% = cells with rucaparib alone",113% (inactive) and 114% (inactive)
same,viability,"[8]; at 0.00488 µM, OCI-C5x cells, without rucaparib",108% (inactive) and 102% (inactive)
same,viability,"[8]; at 0.00488 µM, OCI-P5x cells, with rucaparib 20 µM, 100% = cells with rucaparib alone",92.2% (active) and 93.1% (active)
same,viability,"[8]; at 0.00488 µM, OCI-P5x cells, without rucaparib",99.4% (active) and 94.5% (active)
same,viability,"[8]; at 0.0195 µM, OCI-C5x cells, with rucaparib 10 µM, 100% = cells with rucaparib alone",120% (inactive) and 104% (inactive)
same,viability,"[8]; at 0.0195 µM, OCI-C5x cells, without rucaparib",112% (inactive) and 98.4% (active)
same,viability,"[8]; at 0.0195 µM, OCI-P5x cells, with rucaparib 20 µM, 100% = cells with rucaparib alone",94.9% (active) and 104% (inactive)
same,viability,"[8]; at 0.0195 µM, OCI-P5x cells, without rucaparib",95% (active) and 94.1% (active)
same,viability,"[8]; at 0.0781 µM, OCI-C5x cells, with rucaparib 10 µM, 100% = cells with rucaparib alone",123% (inactive) and 97.7% (active)
same,viability,"[8]; at 0.0781 µM, OCI-C5x cells, without rucaparib",115% (inactive) and 101% (inactive)
same,viability,"[8]; at 0.0781 µM, OCI-P5x cells, with rucaparib 20 µM, 100% = cells with rucaparib alone",95% (active) and 100% (inactive)
same,viability,"[8]; at 0.0781 µM, OCI-P5x cells, without rucaparib",96.1% (active) and 97.9% (active)
same,viability,"[8]; at 0.313 µM, OCI-C5x cells, with rucaparib 10 µM, 100% = cells with rucaparib alone",120% (inactive) and 104% (inactive)
same,viability,"[8]; at 0.313 µM, OCI-C5x cells, without rucaparib",110% (inactive) and 103% (inactive)
same,viability,"[8]; at 0.313 µM, OCI-P5x cells, with rucaparib 20 µM, 100% = cells with rucaparib alone",100% (inactive) and 103% (inactive)
same,viability,"[8]; at 0.313 µM, OCI-P5x cells, without rucaparib",96.2% (active) and 101% (inactive)
same,viability,"[8]; at 1.25 µM, OCI-C5x cells, with rucaparib 10 µM, 100% = cells with rucaparib alone",118% (inactive) and 105% (inactive)
same,viability,"[8]; at 1.25 µM, OCI-C5x cells, without rucaparib",115% (inactive) and 106% (inactive)
same,viability,"[8]; at 1.25 µM, OCI-P5x cells, with rucaparib 20 µM, 100% = cells with rucaparib alone",95.6% (active) and 99.9% (active)
same,viability,"[8]; at 1.25 µM, OCI-P5x cells, without rucaparib",95.1% (active) and 100% (inactive)
same,viability,"[8]; at 5 µM, OCI-C5x cells, with rucaparib 10 µM, 100% = cells with rucaparib alone",133% (inactive) and 131% (inactive)
same,viability,"[8]; at 5 µM, OCI-C5x cells, without rucaparib",124% (inactive) and 134% (inactive)
same,viability,"[8]; at 5 µM, OCI-P5x cells, with rucaparib 20 µM, 100% = cells with rucaparib alone",84.6% (active) and 98.4% (active)
same,viability,"[8]; at 5 µM, OCI-P5x cells, without rucaparib",89.8% (active) and 103% (inactive)
Cc1ccsc1C(=CCCN1CCC[C@@H](C(=O)O)C1)c1sccc1C,outcome,[1],inactive
same,outcome,[4],inactive
same,outcome,[5],inactive
CN1C(C(=O)Nc2ccccn2)=C(O)c2sccc2S1(=O)=O,outcome,[1],inactive
same,outcome,[2],inactive
same,outcome,[4],inactive
same,outcome,[5],inactive
same,z-score,[3]; [10],-0.378 (inactive) and 0.116 (inactive) and -0.742 (inactive)
same,z-score,[3]; [11],0.123 and -0.0171 and -1.25
CCOC(=O)[C@H](CCc1ccccc1)N[C@@H](C)C(=O)N1CCC[C@H]1C(=O)O,outcome,[1],inactive
same,outcome,[2],inactive
same,outcome,[4],inactive
same,fold change,[6]; [12],0.896 (inactive) and 0.877 (inactive) and 0.886 (inactive)
same,fold change,[6]; [13],0.827 and 3.26 and 1.44
same,cell count,[6]; [14],8260 and 11300 and 10300
same,cell count,[6]; [15],9220 and 12900 and 11600
same,z-score,[3]; [10],-1.03 (inactive) and -0.334 (inactive)
same,z-score,[3]; [11],-0.133 and -0.361
CCOc1cc(N)c(Cl)cc1C(=O)NCC1CN(Cc2ccc(F)cc2)CCO1 (stereo not given),outcome,[1],inactive
same,outcome,[2],inactive
same,outcome,[5],inactive
same,fold change,[6]; [12],0.847 (inactive) and 0.952 (inactive)
same,fold change,[6]; [13],1.51 and 0.602
same,cell count,[6]; [14],7930 and 7020
same,cell count,[6]; [15],9370 and 7370
same,z-score,[3]; [10],-0.303 (inactive)
same,z-score,[3]; [11],-0.205
CN1CCC(=C2c3ccccc3CCc3sccc32)CC1,outcome,[1],inactive
same,outcome,[2],inactive
same,outcome,[4],inactive
same,outcome,[5],inactive
same,z-score,[3]; [10],-0.441 (inactive) and -0.79 (inactive)
same,z-score,[3]; [11],-0.11 and 0.709
Cn1c(=O)c2c(ncn2C)n(C)c1=O,outcome,[1],inactive
same,outcome,[2],inactive
same,outcome,[4],inactive
same,fold change,[6]; [12],0.965 (inactive) and 0.863 (inactive)
same,fold change,[6]; [13],1.02 and 1.01
same,cell count,[6]; [14],9770 and 10600
same,cell count,[6]; [15],10100 and 12300
same,outcome,[9],inactive
same,z-score,[3]; [10],0.603 (inactive)
same,z-score,[3]; [11],-0.496
Nc1nc(=S)c2[nH]cnc2[nH]1,AC50,[1],1.48 µM (active)
same,AC50,[4],1.05 µM (active)
same,IC50,[5],4.17 µM (active)
same,fold change,[6]; [12],1.16 (inactive)
same,fold change,[6]; [13],0.96
same,cell count,[6]; [14],1820
same,cell count,[6]; [15],1580
CC(=O)O[C@]1(C(C)=O)CC[C@H]2[C@@H]3C=C(Cl)C4=CC(=O)[C@@H]5C[C@@H]5[C@]4(C)[C@H]3CC[C@@]21C,AC50,[1],33.2 µM (active)
same,outcome,[2],inactive
same,outcome,[5],inactive
same,fold change,[6]; [12],0.956 (inactive) and 0.85 (inactive)
same,fold change,[6]; [13],1.52 and 2.1
same,cell count,[6]; [14],8890 and 7970
same,cell count,[6]; [15],9300 and 9380
same,outcome,[9],inactive
same,z-score,[3]; [10],-0.4 (inactive)
same,z-score,[3]; [11],-0.158
